The sample as a whole holds a higher share of hits than the screen did.
PI4K2A inh = blocks human PI4K2A kinase activity | Q9BTU6 | purified PI4K2A, ADP-Glo luminescence, 1 h; stronger effect = lower value | activity change, negative = inhibition, % at 76.9 µM | hit rate 0.13% among 420,000 | AID 1346378; in the data active = activity change below about -50%; inconclusive = mostly about -30% to -49%
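In this quantitative HTS, ADP production by PI4K2A was quantified luminescently after 1 h at ambient temperature; 100 microM adenosine served as plate-quality control.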
PI5P4K alpha inh = blocks human PI5P4K alpha kinase activity; P48426; PI5P4Kalpha enzyme, ADP-Glo luminescence, 60 min; stronger effect = lower value; max response, %; hit rate 1.2% among 330,000; AID 652105; active = max response of -50% or lower; inconclusive = between -30% and -50%; inactive = -30% or higher; also: value at the top dose of about 77 µM
Target sequence (P48426 whole entry, looked up): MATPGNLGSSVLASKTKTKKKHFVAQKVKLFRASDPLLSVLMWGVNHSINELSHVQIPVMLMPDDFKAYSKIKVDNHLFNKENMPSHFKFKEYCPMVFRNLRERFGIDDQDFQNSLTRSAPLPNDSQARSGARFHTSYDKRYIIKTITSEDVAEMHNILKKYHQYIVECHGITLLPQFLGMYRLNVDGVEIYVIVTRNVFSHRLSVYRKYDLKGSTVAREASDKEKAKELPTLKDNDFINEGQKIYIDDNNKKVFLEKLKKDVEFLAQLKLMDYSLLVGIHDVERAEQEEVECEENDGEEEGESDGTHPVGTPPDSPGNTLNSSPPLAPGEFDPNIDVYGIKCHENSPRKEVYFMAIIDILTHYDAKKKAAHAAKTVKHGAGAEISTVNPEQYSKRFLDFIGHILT
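Reactions run in 0.038 M HEPES pH 7.4, 0.28 mM EGTA, 0.1% CHAPS and 5% DMSO, with PI5P4Kalpha, substrate, compound and 5 microM ATP final, one hour at room temperature. Readout is ADP-Glo luminescence.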
PGK inhibitor = blocks T. brucei phosphoglycerate kinase. PGK/GAPDH coupled, Kinase-Glo luminescence, 60 min. AID 602233. Potency, µM (series often up to 57.5 µM), usual class: inhibitors. hit rate 0.043% among 380,000. P07378; active = well fitted inhibition curve with a large enough effect; inconclusive = small, poorly fitted or top-dose-only effect; inactive = no such curve, though single readings can be large or run the other way; also: nearly all actives have a fitted effect of over 60% in size
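Luminescent ATP detection (Kinase-Glo Plus) follows a 60-minute room-temperature incubation, with wells lacking PGK as controls. Buffer: 100 mM TEA (pH 7.6), 5 mM MgCl2, 0.01% Tween-20. Coupling enzyme GAPDH (100 nM final) supplies unstable 1,3-BPG in-well.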
Pin1 inh = human Pin1 inhibition; hit rate 0.009% among 390,000; Pin1 FP peptide displacement, HiFluor488, 10 min; Potency, µM (series often up to 115 µM), actives largely listed as inhibitors; active = well fitted inhibition curve with a large enough effect in the polarisation, with a control signal flat, not every such curve was filed as active; inconclusive = small, poorly fitted or top-dose-only effect, or effect the other way, or a change in a side signal; inactive = no such curve, though single readings can be large or run the other way; the % refers to the polarisation
Target sequence (Q13526 whole entry, looked up): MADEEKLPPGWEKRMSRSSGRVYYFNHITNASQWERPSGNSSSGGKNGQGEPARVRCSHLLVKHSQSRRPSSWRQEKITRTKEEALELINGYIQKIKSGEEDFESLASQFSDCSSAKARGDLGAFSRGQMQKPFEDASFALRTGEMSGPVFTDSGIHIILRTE
A number is an active result; n = inactive; u = inconclusive; x = no result given.

SMILES | PI4K2A inh | PI5P4K alpha inh | PGK inhibitor | Pin1 inh
Cc1ccc(C)c(N2CCN(C(=O)C3CCN(Cc4nc(-c5cccc(Cl)c5)oc4C)CC3)CC2)c1 | n | x | n | n
O=C(O)CSc1ncnc2sc3c(c12)CCCC3 | n | -58.4 | n | n
CC(=O)c1ccc(N2CCN(c3ccc(C(N)=O)cc3[N+](=O)[O-])CC2)cc1 | n | n | n | n
O=C1c2ccccc2C(=O)N1c1nccs1 | n | n | n | n
Nc1ccc2c(c1)C(=O)N(c1ccc3ccccc3c1)C2=O | x | x | x | n
Cc1cc2c(s1)c1cnn(Cc3ccc(F)c(C)c3)c(=O)c1n2C | x | x | x | n
CCCCN(C(=O)CSc1nnc(Nc2ccc(C)c(C)c2)s1)c1c(N)n(Cc2ccccc2)c(=O)[nH]c1=O | n | -69 | n | n
C#Cc1ccc(-c2ccccc2F)cc1 | n | x | x | x
O=[S+]1([O-])N=C(Oc2cccnc2)c2ccccc21 | x | x | x | n
COc1cc(/C=C2\SC(=Nc3ccc(O)cc3)NC2=O)cc(OC)c1OC | n | n | n | n
COc1ccc(C2Nc3ccccc3C(=O)N2Cc2ccccc2)cc1COc1ccc(F)cc1 (centres undefined) | x | x | x | n
Cc1csc(N=Nc2ccc(N(C)C)cc2)[n+]1[O-] | -79 | -56 | 16µM | x
O=c1c2ccccc2sn1-c1cccc(Cl)c1 | n | -101 | n | x
Cc1cccc(Nc2nnc(SCC(=O)c3ccc(O)cc3O)s2)c1 | n | n | n | n
Nc1ccc(S(=O)(=O)N2CCN(S(=O)(=O)c3c(F)cccc3F)CC2)cc1 | x | x | x | n
CC1=NN(c2cc(Cl)c(S(=O)(=O)O)cc2Cl)C(=O)C1 | n | n | u | u
Cc1ccc(NNS(=O)(=O)c2ccc(C)cc2)cc1 | n | -62.6 | n | n
O=C(NNC(=O)c1cccc(-n2cccc2)c1)c1ccccc1 | n | n | n | n
CC(C)Nc1cccc(S(=O)(=O)N2CCCN(S(=O)(=O)c3ccc4c(c3)OCCO4)CC2)c1 | x | x | x | n
Nc1ccc2nc(-c3ccccc3)sc2c1 | -55 | n | u | n
O=C(O)Cn1c(=O)n(Cc2ccc(Br)cc2F)c(=O)c2ccc(Cl)cc21 | n | x | x | x
N#CC1=C(N)Oc2n[nH]c(-c3cccs3)c2C1c1cccnc1 (centres undefined) | n | -50 | n | n
N#CC1=C(N)Oc2n[nH]c(-c3cccs3)c2C1c1ccoc1 (centres undefined) | n | -55 | n | n
NC(=O)c1ccc(N2CCN(c3ccc(O)cc3)CC2)c([N+](=O)[O-])c1 | n | -55 | n | u
Cc1ccc(C2C(C#N)=C(N)Oc3n[nH]c(-c4cccs4)c32)cc1 (centres undefined) | n | u | n | n
SMILES | PI4K2A inh | PI5P4K alpha inh | PGK inhibitor | Pin1 inh
O=C1C(=Cc2ccc(Br)o2)C(=O)c2ccccc21 | n | -85.5 | 7.94µM | 3.01µM
Cc1ccc(Cl)c(OCC(O)CNC(C)(C)C)c1 (centres undefined) | n | x | x | x
OC[C@H]1O[C@H](n2cnc3c(N[C@H]4CCC[C@@H]4O)ncnc32)[C@H](O)[C@@H]1O | n | x | x | x
Cc1occc1C(=O)N/N=C/c1ccc2c(c1)OCO2 | -65.3 | -54.3 | u | n
Nc1nc(N2CCN(C(=O)c3ccco3)CC2)nc2ccc(Br)cc12 | n | n | 8.9µM | u
NNC(=S)Nc1cccc(-c2n[nH]c(=S)o2)c1 | n | -75.9 | n | u
Cc1cc(O)c(C(=O)/C=C/c2ccccc2Br)c(=O)o1 | n | -70 | n | u
COc1cc(/C=C2/C(=O)NN(c3ccc(Cl)c(Cl)c3)C2=O)cc([N+](=O)[O-])c1O | n | -88 | n | u
CNc1cc2c(cc1S(=O)(=O)Nc1ccc(C)c(C)c1)CCC(=O)N2 | x | x | x | n
O=C(COC(=O)c1c2c(nc3ccccc13)/C(=C/c1cccc([N+](=O)[O-])c1)CCC2)NC1CCS(=O)(=O)C1 (centres undefined) | n | n | n | n
CCCCc1cc(-c2n[nH]c(=S)o2)c2ccccc2n1 | n | -56.0 | n | n
N#CCC(=O)Nc1ccc(C(=O)OCC(=O)c2ccc3c(c2)OCO3)cc1 | n | n | n | n
O=C(CCCCn1ccc(=O)[nH]c1=O)Nc1ccc(O)c(C(=O)O)c1 | n | n | n | n
N#Cc1c(N)n(-c2ccccc2)c(=O)c2cc([N+](=O)[O-])ccc12 | n | n | n | u
C=C(C)C(=O)OCC(O)CO (centres undefined) | n | x | x | x
N=C1/C(=C\c2ccc(Br)o2)C(=O)N=C2SC(CC(=O)N3CCCCC3)=NN12 | n | -66 | n | n
Cc1occc1C(=O)N/N=C/c1ccc(-c2ccccc2)cc1 | -77.9 | n | u | u
Cn1c(O)c(/C=C2\C=Nc3ccccc32)sc1=Nc1ccc(C(=O)O)cc1 | n | -65.6 | n | u
COc1ccc(-c2cn3nc(SCC(=O)NC4CCCCC4)ccc3n2)cc1 | n | n | n | n
CCCOc1ccc2c(c1)CC[C@@H]1[C@@H]2CC[C@]2(C)C(OC)CC[C@@H]12 (some centres undefined) | n | x | x | x
O=C1c2c(O)cc(O)cc2OC(c2ccc(O)c(O)c2)C1O (centres undefined) | n | x | x | x
CCOC(=O)N(O)c1ccc(C=Cc2ccccc2)cc1 | n | n | 28.2µM | n
Cc1cccc(Nc2nc(N)nc(N)c2N=O)c1 | n | -51 | n | n
Cc1ccc(SCCC(=O)OC(C(=O)NC(N)=O)C(C)C)cc1 (centres undefined) | n | -67.3 | n | n
COc1ccc(NC(=O)Cn2cc(S(=O)(=O)Cc3ccc(F)cc3)c3ccccc32)cc1OC | n | x | n | n
SMILES | PI4K2A inh | PI5P4K alpha inh | PGK inhibitor | Pin1 inh
Oc1ccccc1C=NNC(=S)NC1CC2C=CC1C2 (centres undefined) | n | n | n | x
CCN(CC)CCN | n | x | x | x
N#Cc1c(-c2cccnc2)c2c([nH]c1=O)-c1ccccc1OC2 | n | -59 | n | u
Nc1nc(SCC(=O)c2ccc(F)cc2)n[nH]1 | n | -55 | n | n
N#Cc1cccc(OC2=NS(=O)(=O)c3ccccc32)c1 | x | x | x | n
Cc1cccc(NC(=O)CSc2nc(N)cc(N)n2)c1 | n | n | n | n
O=CC(O)C1OC(=O)C(O)C1O (centres undefined) | n | u | 6.31µM | u
COc1ccc(CNC(=O)c2cccn2-c2nnc(N3CCCCC3)s2)c(OC)c1 | n | x | n | n
COCCn1c(C)cc(C(=O)COC(=O)c2ccc3ncsc3c2)c1C | n | -58 | n | n
Nc1ccc(Nc2nc3ccccc3[nH]2)cc1 | n | -52 | n | x
COc1ccc(C(=O)c2cc3ccc(O)cc3oc2=O)cc1 | -52.8 | x | x | n
Cn1nc(-c2ccccn2)nc2c(=O)n(C)c(=O)nc1-2 | -63 | n | u | x
